Results filed as inconclusive are left out. The source made the active and inactive calls. Unless noted, calls follow the shape of the full dose curve.
Legend:
[1] = qHTS assay for measurement of the activity of small molecule inhibitors on Zika virus induced Caspase-3 activity in human iPSC derived neural progenitor cells (hNPCs) (AID 1224857; active = well fitted inhibition curve with a large enough effect; also: nearly all actives have a fitted effect of over 65% in size)
Procedure, shortened: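 Human iPSC-derived neural progenitor cells pretreated 1 hr with compounds, then infected with Zika virus (2 FFU/cell) for 6 hours at 37 C. Caspase-3/7 measured by Caspase-Glo luminescence; % inhibition calculated from induction scaled to uninfected (0%) and infected (100%) wells.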

[2] = qHTS assay for measurement of the activity of small molecule inhibitors on Zika virus induced Caspase-3 activity in human astrocytoma cells (AID 1224859; active = well fitted inhibition curve with a large enough effect)
Procedure, shortened: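 SNB-19 astrocytoma cells, 250/well, pretreated 1 h with compounds, then Zika virus at 2 FFU/cell for 6 h at 37 C; Caspase-Glo 3/7 luminescence after 30 min; percent inhibition normalised to uninfected and infected controls.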

[3] = Natriuretic polypeptide receptor (hNpr1) antagonism - Pilot counterscreen GloSensor control cell line (AID 1347045); also: potency is read from the fitted curve at half-maximal effect
Procedure, shortened: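 The SNP-driven cGMP luminescence signal (50 uM, 20 min, room temperature) was measured in GloSensor HEK293 control cells. Compounds were tested as a LOPAC titration series and preincubated for 30-50 min.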

[4] = biological target: Atrial natriuretic peptide receptor 1 (Homo sapiens) (UniProt P16066); assay: Natriuretic polypeptide receptor (hNpr1) antagonism - Pilot screen (AID 1347049);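 also: agonist-evoked cGMP luminescence read 20 min after hNppA addition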; also: potency is read from the fitted curve at half-maximal effect
Chain of Atrial natriuretic peptide receptor 1 (Homo sapiens) (P16066 whole entry, looked up): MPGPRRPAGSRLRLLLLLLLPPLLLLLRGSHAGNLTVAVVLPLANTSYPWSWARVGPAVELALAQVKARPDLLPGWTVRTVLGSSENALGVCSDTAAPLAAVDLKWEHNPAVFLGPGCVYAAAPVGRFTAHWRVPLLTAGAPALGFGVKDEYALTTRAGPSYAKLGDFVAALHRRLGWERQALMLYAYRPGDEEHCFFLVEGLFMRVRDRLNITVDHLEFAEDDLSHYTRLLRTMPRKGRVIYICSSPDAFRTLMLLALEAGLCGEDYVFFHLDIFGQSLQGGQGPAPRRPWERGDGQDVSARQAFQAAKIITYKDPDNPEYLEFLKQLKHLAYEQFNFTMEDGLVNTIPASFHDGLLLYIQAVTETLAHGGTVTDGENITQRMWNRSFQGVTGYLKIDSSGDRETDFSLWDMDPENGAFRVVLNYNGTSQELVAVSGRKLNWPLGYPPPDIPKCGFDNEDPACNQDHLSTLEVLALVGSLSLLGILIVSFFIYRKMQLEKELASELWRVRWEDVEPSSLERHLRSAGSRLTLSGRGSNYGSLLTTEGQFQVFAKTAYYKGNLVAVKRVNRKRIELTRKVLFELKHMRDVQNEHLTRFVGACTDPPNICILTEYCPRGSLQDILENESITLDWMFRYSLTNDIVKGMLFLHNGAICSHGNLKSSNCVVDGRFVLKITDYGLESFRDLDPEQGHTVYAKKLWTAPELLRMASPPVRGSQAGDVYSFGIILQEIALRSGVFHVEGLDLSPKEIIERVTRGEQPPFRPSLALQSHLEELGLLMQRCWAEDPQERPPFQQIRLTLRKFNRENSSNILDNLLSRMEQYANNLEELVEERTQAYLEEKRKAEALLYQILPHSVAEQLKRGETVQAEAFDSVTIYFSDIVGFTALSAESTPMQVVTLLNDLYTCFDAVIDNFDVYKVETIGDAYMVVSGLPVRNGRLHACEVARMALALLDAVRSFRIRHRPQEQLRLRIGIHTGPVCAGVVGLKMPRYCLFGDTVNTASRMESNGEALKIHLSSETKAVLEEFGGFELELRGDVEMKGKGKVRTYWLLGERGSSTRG
Procedure, shortened: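 cGMP-sensor HEK293/hNpr1 cells, 1500/well, plated overnight at 37C. 2% GloSensor reagent, 2 h RT. Compound (23 nL pin transfer) 30 min RT, baseline luminescence pre-read. 0.1 nM hNppA, 20 min RT, post-read.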

[5] = biological target: Atrial natriuretic peptide receptor 2 (Homo sapiens) (UniProt P20594); assay: Natriuretic polypeptide receptor (hNpr2) antagonism - Pilot subtype selectivity assay (AID 1347050)
Chain of Atrial natriuretic peptide receptor 2 (Homo sapiens) (P20594 whole entry, looked up): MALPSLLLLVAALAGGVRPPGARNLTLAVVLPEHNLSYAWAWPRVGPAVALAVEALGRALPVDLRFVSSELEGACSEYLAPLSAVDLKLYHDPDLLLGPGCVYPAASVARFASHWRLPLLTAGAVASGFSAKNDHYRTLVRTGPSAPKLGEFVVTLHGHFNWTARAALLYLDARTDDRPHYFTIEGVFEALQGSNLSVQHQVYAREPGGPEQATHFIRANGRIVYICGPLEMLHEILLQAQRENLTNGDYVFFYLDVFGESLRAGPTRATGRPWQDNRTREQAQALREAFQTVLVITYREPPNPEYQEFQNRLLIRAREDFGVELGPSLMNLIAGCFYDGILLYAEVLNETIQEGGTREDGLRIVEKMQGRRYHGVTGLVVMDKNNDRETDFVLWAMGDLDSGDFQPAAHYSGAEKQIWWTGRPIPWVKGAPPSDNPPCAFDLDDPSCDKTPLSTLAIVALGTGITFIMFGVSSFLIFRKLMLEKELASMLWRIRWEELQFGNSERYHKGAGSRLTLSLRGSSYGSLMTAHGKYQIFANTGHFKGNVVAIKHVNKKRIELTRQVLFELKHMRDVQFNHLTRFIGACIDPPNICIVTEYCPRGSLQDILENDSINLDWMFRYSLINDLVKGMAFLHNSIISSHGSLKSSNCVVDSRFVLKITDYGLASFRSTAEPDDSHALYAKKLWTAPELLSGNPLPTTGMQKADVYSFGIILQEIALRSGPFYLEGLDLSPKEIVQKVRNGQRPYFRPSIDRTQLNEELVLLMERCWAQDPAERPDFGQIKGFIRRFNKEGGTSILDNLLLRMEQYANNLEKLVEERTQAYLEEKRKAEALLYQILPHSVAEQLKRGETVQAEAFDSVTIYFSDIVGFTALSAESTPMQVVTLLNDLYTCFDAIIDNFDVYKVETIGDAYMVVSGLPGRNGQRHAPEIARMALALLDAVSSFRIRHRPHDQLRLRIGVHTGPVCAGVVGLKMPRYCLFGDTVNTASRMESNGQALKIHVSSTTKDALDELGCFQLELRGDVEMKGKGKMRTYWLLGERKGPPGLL
Procedure, shortened: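 Luminescence from a genetically encoded cGMP luciferase biosensor in hNpr2-expressing HEK293 cells is read before and 20 min after adding 1 nM hNppC. Test compounds, in interplate 1:5 titrations, are added 30-50 min ahead of the agonist.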

Measured: Potency

COc1cc(N)c(Cl)cc1C(=O)OCCN1CCCCC1
inactive: all assays above

O=C(O)C1=CC(=C(c2ccc(O)c(C(=O)O)c2)c2ccc(O)c(C(=O)O)c2)C=CC1=O
inactive: all assays above

OC[C@H]1O[C@H](n2cnc3c(N[C@H]4CCC[C@@H]4O)ncnc32)[C@H](O)[C@@H]1O
inactive: all assays above

COc1ccc2c(c1)CCC1C2CC[C@@]2(C)C1CC[C@@H]2NCCCCCCN1C(=O)C=CC1=O (stereo not given in full)
inactive: all assays above

CN(C)CCC(c1ccc(Br)cc1)c1ccccn1 (stereo not given)
not listed: [5]
inactive: all other assays above

CNC(=O)c1cc2c(cn1)[nH]c1ccccc12
inactive: all assays above

Cc1ccc([N+](=O)[O-])cc1S(=O)(=O)N(C)C
inactive: all assays above

S=C(S)N1CCCC1
active: [3] 7.36 µM | [4] 9.53 µM
inactive: [1] | [2]

NC/C=C\C(=O)O
not listed: [5]
inactive: all other assays above

OC[C@H]1NC[C@@H](O)[C@@H]1O
not listed: [5]
inactive: all other assays above

O=C(O)C1=CCCN(CCON=C(c2ccccc2)c2ccccc2)C1
inactive: all assays above

CN(C)C(=O)/N=N/C(=O)N(C)C
not listed: [5]
inactive: all other assays above

NCCCNCCCCNCCCN
inactive: all assays above

Reference: PubChem BioAssay (NCATS)
